Measured values reported in ChEMBL document CHEMBL3988442, “University of Dundee, Small-Polar-MMV Screening Library” (2021).

target: AMP-activated protein kinase, AMPK (Homo sapiens) (UniProt P54646+O43741+P54619+Q9UGJ0+Q9Y478+Q13131+Q9UGI9); experiment: AMP-dependent Kinase enzyme assay. An in vitro enzyme assay that detects ADP turnover that is directly proportional to AMPK activity. This uses naive AMPK that is activated during the assay with MK-8722; type: functional; design: scale not given: direction of the effect not stated beside the values; conditions: 30 µM

Compared with COCCC(=O)NCc1ccc(-c2ncncc2C(=O)N(C)C)cc1, COc1ccccc1C(=O)NCCC(=O)Nc1c(C)nn(C)c1C is higher in Percent Effect: -7.24% for the first, 9.26% for the second.

Compared with CCc1c(C)nc2cc(-c3nccn3C)nn2c1N1CCCC(CO)C1 (stereo not given), Cc1nccn1CCCN1CCCC(c2nccn2CC2CCC2)C1 (stereo not given) is lower in Percent Effect: 26% for the first, 1.25% for the second.

Going from CCc1nc(C)c(CC(=O)N2CCC3(CC2)OCCCC3OC)c(=O)[nH]1 (stereo not given) to CCOC(=O)C1(O)CCN(C(=O)Nc2ccc(CC)cc2)CC1, the Percent Effect rises from -123% to 0.524%.

Going from COc1ccc(CN(C)C(=O)CN2CC(n3cccn3)C2)cc1F to COc1cccc(-n2cc(CN(C)Cc3ccnc(C(C)C)n3)cn2)c1, the Percent Effect falls from -4.28% to -12.4%.

Going from CCn1nc(C)c(C(=O)N2C[C@@H](CN(C)C)[C@@H](CO)C2)c1C to CN(C)Cc1nc(C(=O)N2CCCC(COc3ccc(F)cc3)C2)cs1 (stereo not given), the Percent Effect rises from -14.6% to 8.59%.

First: O=C(c1coc(-c2ccccc2)n1)N1CCS(=O)(=O)CC1
Second: COc1cccc(C(=O)N2CCN(C(=O)CCCc3cn[nH]c3)CC2)c1
The Percent Effect of the first is higher: 0.626% for the first, -1.35% for the second.

Compared with CCC(C#N)NC(=O)c1sccc1OC (stereo not given), CCOc1ccc(NC(=O)NCCS(=O)(=O)CC)cc1C is lower in Percent Effect: 2.49% for the first, -0.616% for the second.

Going from Cc1ccccc1CNC(=O)CNc1ccc(OC2CCOC2)cc1 (stereo not given) to CN(CC(=O)NCC(=O)Nc1ccc(F)cc1)Cc1cccs1, the Percent Effect falls from 10.2% to -1.85%.

Compared with COc1cc2ncn(Cc3ncc[nH]3)c(=O)c2cc1OC, CN(C)C(C(=O)N1CCC(c2ncc[nH]2)CC1)c1ccc2c(c1)OCO2 (stereo not given) is higher in Percent Effect: -1.8% for the first, 1.17% for the second.

Going from N#Cc1cccnc1Nc1ccc(N2CCC(C(N)=O)CC2)cc1 to COc1cccnc1NC(=O)COC1CCCC1, the Percent Effect falls from 19% to 8.7%.

First: CC(C)c1cc(C(=O)NCCc2nc(-c3cccnc3)n[nH]2)[nH]n1
Second: CC(C(=O)NCCc1ccc2c(c1)OCCO2)n1cncn1 (stereo not given)
The Percent Effect of the first is higher: 57.4% for the first, -6.97% for the second.

Compared with CCCc1nnc(N2CCC(C3CCN(C)CC3)CC2)o1, O=C(C1CCCN(CCc2ccc3c(c2)CCO3)C1)N1CCCC1 (stereo not given) is higher in Percent Effect: -1.66% for the first, 1.69% for the second.

Compared with CC(CC(=O)c1ccco1)NC(=O)c1ccccn1 (stereo not given), CC(CC(=O)c1ccccc1)NC(=O)c1ccon1 (stereo not given) is higher in Percent Effect: -8.76% for the first, 8.5% for the second.

First: Nc1cc(-c2c[nH]nc2C2CCN(C(=O)C3CCCC3)C2)ccn1 (stereo not given)
Second: Cc1noc(C)c1C(=O)N1CCC(c2cc3cnccc3[nH]2)CC1
The Percent Effect of the first is lower: -6.9% for the first, 16.4% for the second.

First: O=C(CCn1ccnc1)N1CC[C@H](Oc2cccc(F)c2)[C@@H](O)CC1
Second: O=C(CCCn1cccn1)N1CCCC(n2cncn2)C1 (stereo not given)
The Percent Effect of the first is lower: -2.81% for the first, 5.88% for the second.

Going from Cc1noc(OCC(=O)N2CCCCC2C)n1 (stereo not given) to CC(C)c1nc(CN2CCN(C(=O)OC(C)(C)C)C(C)C2)no1 (stereo not given), the Percent Effect rises from -1.69% to 1.33%.

First: CCc1nc(CCNc2ncccc2S(N)(=O)=O)sc1C
Second: COCCN(Cc1ccccn1)C(=O)Nc1cccnc1-n1cccn1
The Percent Effect of the first is lower: -3.81% for the first, -0.778% for the second.

Compared with CC(NCc1cnc(N2CCOCC2)nc1)c1ccc(Cl)s1 (stereo not given), CCc1nc2n(n1)CC(NCc1cc3ccccc3o1)CC2 (stereo not given) is lower in Percent Effect: 10.3% for the first, -3.35% for the second.

Going from CC(NC(=O)NCc1cccnc1N(C)C)c1ccc(F)cc1 (stereo not given) to CC(=O)N1CCCC1CCc1ccc(Cl)nn1 (stereo not given), the Percent Effect rises from -7.51% to 12.8%.

Going from O=C(c1ccccc1)C1CCN(C(=O)CC2COCCN2)CC1 (stereo not given) to Cc1cc(C)cc(-n2ncc3c2CCCC3N)c1 (stereo not given), the Percent Effect rises from 1.36% to 15.1%.
